Source: PubChem BioAssay (National Center for Advancing Translational Sciences (NCATS))
MCF10A rerep = A quantitative high throughput screen for small molecules that induce DNA re-replication in MCF 10a normal breast cells; MCF 10A DNA re-replication, Hoechst nuclear intensity, 48 h; Potency, µM (highest dose often 46.1 µM), usual class: activators; hit rate 2.9% among 350,000; further: nearly all actives have a fitted effect of over 50% in size
ELG1 repair inh = qHTS screen for small molecules that inhibit ELG1-dependent DNA repair in human embryonic kidney (HEK293T) cells expressing luciferase-tagged ELG1. HEK293T ELG1-luciferase reporter, luminescence, 16 h; DNA damage induced by 5-fluorouridine. Potency, µM (series often up to 46.1 µM), usual class: inhibitors. hit rate 2.3% among 330,000. AID 504467, 2011; further: nearly all actives have a fitted effect of over 55% in size
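Overnight (16 hr) co-exposure of 2,000 cells/well to 5-fluorouridine and compound at 37 °C preceded detection. Luciferase was quantified via ONE-Glo luminescence; loss of signal denotes inhibition.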
KB-3-1 cytotox = qHTS assay for MDR1-selective chemotherapeutics: Primary screen using the parental adenocarcinoma cell KB-3-1 | Potency, µM (titrated, usually from 46.1 µM), hits mostly cytotoxic | hit rate 1.4% among 400,000 | KB-3-1 viability, CellTiter-Glo ATP luminescence, 72 h; further: nearly all actives have a fitted effect of over 60% in size
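Screening of KB-3-1 cells (DMEM, 10% FBS, phenol-red free) ran from lowest to highest compound concentration; after 72 h at 37 °C viability was read luminescently and curves fitted.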
KB-V1 MDR tox = qHTS assay for MDR1-selective chemotherapeutics: Primary screen using the drug-selected MDR subline cells KB-V1; Potency, µM (series often up to 46.1 µM), hits mostly cytotoxic; AID 1347076, 2019; KB-V1 MDR cells viability, CellTiter-Glo, 72 h; hit rate 3.4% among 400,000; further: nearly all actives have a fitted effect of over 60% in size
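qHTS viability screen in drug-selected KB-V1 MDR cells: 72 h compound treatment at 37 degrees C, ATP luminescence end point.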
SW480 rereplic = A quantitative high throughput screen for small molecules that induce DNA re-replication in SW480 colon adenocarcinoma cells. SW480 DNA re-replication, Hoechst DNA content imaging, 48 h. Potency, µM (top dose mostly 46.1 µM), hits mostly activators. hit rate 1.8% among 340,000; further: nearly all actives have a fitted effect of over 55% in size
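DNA re-replication was detected as more nuclei of elevated Hoechst intensity after 48 hr exposure to compound (23 nL pinned per well of 250 cells).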
Each line names hits and unclear results; the compound was inactive in the other large screens. The list is not random: actives were taken first. Their share in the collection is about 8.2%. The call rests on the fitted dose curve; in most records, active means well fitted curve in the direction sought with a large enough effect; inconclusive means small, poorly fitted or top-dose-only effect, or another doubt; inactive means no such curve, though single readings can be large; an effect the other way counts as inactive or inconclusive.

Cc1ccc(C)c(N2C(=O)N(Cc3cc(=O)n4ccccc4n3)c3ccccc3S2(=O)=O)c1	KB-3-1 cytotox inconclusive (no result: MCF10A rerep, ELG1 repair inh, SW480 rereplic)
O=C(NCc1ccccn1)c1cc(-c2ccc(-c3ccccc3)cc2)nc2ccccc12	MCF10A rerep inconclusive, ELG1 repair inh inconclusive
Cn1c(CNc2ccc(Br)cc2)nc2ccccc21	ELG1 repair inh inconclusive, KB-3-1 cytotox inconclusive, KB-V1 MDR tox 15µM
COc1cccc(C(=O)COc2cccc(NC(=O)c3cccc([N+](=O)[O-])c3)c2)c1	MCF10A rerep inconclusive, ELG1 repair inh 13µM, KB-3-1 cytotox inconclusive, KB-V1 MDR tox inconclusive
CCOc1ccc(S(=O)(=O)Nc2cc(OC)ccc2OC)cc1	MCF10A rerep inconclusive, KB-3-1 cytotox 0.1µM, KB-V1 MDR tox 0.41µM, SW480 rereplic 0.41µM
O=c1[nH]c(-c2ccccc2)nc2sc(-c3ccccc3)cc12	MCF10A rerep 10.3µM, ELG1 repair inh inconclusive, KB-3-1 cytotox inconclusive, KB-V1 MDR tox inconclusive, SW480 rereplic 2.91µM
CCc1nnc(NC(=O)C2CCN(c3nccc(C)n3)CC2)s1	KB-V1 MDR tox 16.4µM
CCC(c1nnnn1Cc1ccccc1)N(Cc1ccccc1)Cc1cc2cc(C)ccc2[nH]c1=O (stereo not drawn)	none (no result: MCF10A rerep, ELG1 repair inh, SW480 rereplic)
C=C(C)c1nc(Oc2ccccc2)nc(Oc2ccccc2)n1	MCF10A rerep 4.1µM, KB-3-1 cytotox inconclusive, SW480 rereplic inconclusive (no result: ELG1 repair inh)
CCC(Sc1nc2cc(OC)c(OC)cc2c(=O)n1Cc1ccco1)C(=O)NCCOC (stereo not drawn)	ELG1 repair inh inconclusive
O=c1[nH]c(COc2ccccc2)nc2ccccc12	MCF10A rerep inconclusive, ELG1 repair inh inconclusive, KB-V1 MDR tox inconclusive, SW480 rereplic inconclusive
O=C(/C=C/c1cn(CC(O)CN2CCOCC2)c2ccccc12)c1cccs1 (stereo not drawn)	none (no result: MCF10A rerep, KB-3-1 cytotox, KB-V1 MDR tox, SW480 rereplic)
COc1cccc(Nc2nc3ccccc3nc2NS(=O)(=O)c2ccc(NC(C)=O)cc2)c1	MCF10A rerep inconclusive
NCCOc1ccc(C2CCCCC2)cc1	ELG1 repair inh inconclusive, SW480 rereplic inconclusive
CCOc1cc(/C=C2\C(=N)N3N=C(S(C)(=O)=O)SC3=NC2=O)ccc1OCCOc1cccc(OC)c1	MCF10A rerep 23.1µM
O=C(Nc1ccc2c(c1)CCCN2C(=O)c1ccco1)c1cc([N+](=O)[O-])ccc1Cl	MCF10A rerep inconclusive, ELG1 repair inh inconclusive, KB-V1 MDR tox inconclusive, SW480 rereplic inconclusive
CC(=O)Nc1ccc(Nc2nc(C)c([N+](=O)[O-])c(Nc3ccccc3)n2)cc1	ELG1 repair inh 15µM, KB-V1 MDR tox inconclusive
CNc1cc(CSc2ccc(Cl)cc2)nc(C)n1	ELG1 repair inh inconclusive, SW480 rereplic 5.2µM
CN1C2C=C(N(CCc3c[nH]c4ccccc34)C(=O)c3ccc(Cl)cc3)CC1CC2 (stereo not drawn)	KB-3-1 cytotox inconclusive, KB-V1 MDR tox 23µM, SW480 rereplic inconclusive
CCc1nc2ccc(C(=O)NCc3ccc4c(c3)OCO4)cn2c1N(C)CCC(C)C	none (no result: MCF10A rerep, ELG1 repair inh, SW480 rereplic)
O=C1CCc2cc(S(=O)(=O)Nc3ccc(Cl)c(Cl)c3)ccc2N1	none (no result: MCF10A rerep, ELG1 repair inh, SW480 rereplic)
Cc1nc2ccccc2n1CC(=O)NC1CCCCCC1	ELG1 repair inh 15µM, KB-3-1 cytotox inconclusive, KB-V1 MDR tox 15µM
CCCCCCCCN1C(=O)C(O)=C(C(C)=O)C1c1ccccn1 (stereo not drawn)	KB-V1 MDR tox 16.4µM
CN1CCc2c(sc(NC(=O)c3cc(Cl)sc3Cl)c2C(N)=O)C1	MCF10A rerep 23µM, SW480 rereplic inconclusive
C[C@@H]1COC(=O)[C@@H](Cc2ccc(F)cc2)C/C=C\C[C@@H](CC(=O)N[C@H](CO)Cc2ccccc2)C(=O)N1	KB-3-1 cytotox inconclusive
Cc1nc(NS(=O)(=O)c2cccs2)c2c3c(sc2n1)CCC3	KB-3-1 cytotox inconclusive
CCC(C)(C)NC(=O)c1ccc2c(c1)OCCO2	ELG1 repair inh inconclusive
Cc1ccc(-c2csc(N3CCN(CCCn4c(-c5ccncc5)nc5ccccc54)CC3)n2)cc1	MCF10A rerep 23µM, ELG1 repair inh inconclusive, KB-3-1 cytotox inconclusive, KB-V1 MDR tox 18µM, SW480 rereplic inconclusive
CCOC(=O)C1=C(C)N=c2s/c(=C\c3ccc(OCC(=O)O)c(OC)c3)c(=O)n2C1c1ccc(OC)cc1 (stereo not drawn)	MCF10A rerep 23µM
O=C(Nc1ccc(OC(F)F)cc1)Nc1cccc(C(F)(F)F)c1	MCF10A rerep inconclusive, KB-3-1 cytotox 8.2µM, KB-V1 MDR tox 13µM, SW480 rereplic inconclusive
Cc1nc(N2CCOCC2)c2c(C)c(C(=O)Nc3ccc(F)cc3Cl)sc2n1	none
CCOC(=O)Cn1c(=NC(=O)C2COc3ccccc3O2)sc2cc(S(N)(=O)=O)ccc21 (stereo not drawn)	none
CCOC(=O)N1CCC(Nc2nc3ccccc3nc2NS(=O)(=O)c2ccc(Cl)cc2)CC1	ELG1 repair inh inconclusive, KB-3-1 cytotox inconclusive, KB-V1 MDR tox 15µM
Cn1c(CCn2ccccc2=O)nc2cc(NC(=O)COc3ccccc3)ccc21	ELG1 repair inh inconclusive, SW480 rereplic inconclusive
CCOc1ccccc1NC(=O)N1CCC(NC(=O)C2CCCCC2)CC1	none
COc1ccc(N2CCN(S(=O)(=O)c3ccc4c(c3)C(C(C)C)C(=O)N4)CC2)cc1 (stereo not drawn)	KB-V1 MDR tox inconclusive (no result: MCF10A rerep, ELG1 repair inh, SW480 rereplic)
CCOC(=O)c1c(CSc2ccccc2)oc2ccc(O)cc12	MCF10A rerep 18µM
O=C(c1cc(COc2ccc(F)cc2Cl)on1)N1CC2C[C@@H]3CC1C[C@H](C2)C3	ELG1 repair inh inconclusive
Cc1ccc(-c2c(C)n3c4c(=O)n(C)c(=O)n(C)c4nc3n2CCCO)cc1	KB-3-1 cytotox inconclusive, KB-V1 MDR tox 6.51µM (no result: MCF10A rerep, ELG1 repair inh, SW480 rereplic)
CCN=c1sc2ccccc2n1CC(O)COc1ccccc1 (stereo not drawn)	MCF10A rerep inconclusive, KB-V1 MDR tox inconclusive
O=C(C1CCN(S(=O)(=O)c2cccs2)CC1)N1CCCCC1	ELG1 repair inh inconclusive
CCN(CC)c1ccc(-c2nnc(SCC(=O)NCc3ccco3)n2C)cc1	none (no result: MCF10A rerep, ELG1 repair inh, SW480 rereplic)
Cc1ccccc1N(C(=O)c1snc(C(N)=O)c1N)C(C)C(=O)NC1CCCCC1 (stereo not drawn)	MCF10A rerep inconclusive
Cc1cc(C)c2nc(NCCCNC(=S)NCCCN(C)C)c(C#N)cc2c1	MCF10A rerep 18µM, KB-3-1 cytotox inconclusive, SW480 rereplic 12µM
CCOc1cc(CNC2CCCC2)ccc1OCc1ccccc1Cl	MCF10A rerep inconclusive, KB-3-1 cytotox inconclusive, KB-V1 MDR tox 21µM
O=c1[nH]c2cc3ccccc3cc2nc1-c1nnnn1C1CCCC1	KB-3-1 cytotox 5.8µM (no result: MCF10A rerep, ELG1 repair inh, SW480 rereplic)
O=[N+]([O-])c1ccc(CS(=O)c2ccccc2)cc1 (stereo not drawn)	KB-V1 MDR tox inconclusive (no result: ELG1 repair inh)
O=C(c1ccc(CS(=O)Cc2ccc(Cl)cc2)o1)N1CCN(c2ccc(F)cc2)CC1 (stereo not drawn)	ELG1 repair inh 23.1µM
CC(C)C1C(C#N)=C(N)Oc2n[nH]c(-c3ccc4ccccc4c3)c21 (stereo not drawn)	KB-3-1 cytotox inconclusive, KB-V1 MDR tox 8.2µM, SW480 rereplic inconclusive
O=C(Nc1cnn(Cc2ccc(F)cc2)c1)c1noc2c1CCCC2	MCF10A rerep 4.6µM, ELG1 repair inh 0.41µM, KB-3-1 cytotox inconclusive
